Among all 310,000 compounds or so, about 14,000 (4.5%) showed an effect of 50% or more. The effect is printed as a negative number. What follows is part of a selection rich in strong results, with near analogues and random picks from the rest.
target: human ether-à-go-go-related gene (hERG) potassium channel (human, UniProt Q12809); assay: primary screen, population patch clamp on CHO cells stably expressing hERG; higher = less effect of the substance
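Also: peak tail current of the secondary pulse compared with the same well before compound.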

human ether-à-go-go-related gene (hERG) potassium channel, sequence (Q12809 whole entry, looked up): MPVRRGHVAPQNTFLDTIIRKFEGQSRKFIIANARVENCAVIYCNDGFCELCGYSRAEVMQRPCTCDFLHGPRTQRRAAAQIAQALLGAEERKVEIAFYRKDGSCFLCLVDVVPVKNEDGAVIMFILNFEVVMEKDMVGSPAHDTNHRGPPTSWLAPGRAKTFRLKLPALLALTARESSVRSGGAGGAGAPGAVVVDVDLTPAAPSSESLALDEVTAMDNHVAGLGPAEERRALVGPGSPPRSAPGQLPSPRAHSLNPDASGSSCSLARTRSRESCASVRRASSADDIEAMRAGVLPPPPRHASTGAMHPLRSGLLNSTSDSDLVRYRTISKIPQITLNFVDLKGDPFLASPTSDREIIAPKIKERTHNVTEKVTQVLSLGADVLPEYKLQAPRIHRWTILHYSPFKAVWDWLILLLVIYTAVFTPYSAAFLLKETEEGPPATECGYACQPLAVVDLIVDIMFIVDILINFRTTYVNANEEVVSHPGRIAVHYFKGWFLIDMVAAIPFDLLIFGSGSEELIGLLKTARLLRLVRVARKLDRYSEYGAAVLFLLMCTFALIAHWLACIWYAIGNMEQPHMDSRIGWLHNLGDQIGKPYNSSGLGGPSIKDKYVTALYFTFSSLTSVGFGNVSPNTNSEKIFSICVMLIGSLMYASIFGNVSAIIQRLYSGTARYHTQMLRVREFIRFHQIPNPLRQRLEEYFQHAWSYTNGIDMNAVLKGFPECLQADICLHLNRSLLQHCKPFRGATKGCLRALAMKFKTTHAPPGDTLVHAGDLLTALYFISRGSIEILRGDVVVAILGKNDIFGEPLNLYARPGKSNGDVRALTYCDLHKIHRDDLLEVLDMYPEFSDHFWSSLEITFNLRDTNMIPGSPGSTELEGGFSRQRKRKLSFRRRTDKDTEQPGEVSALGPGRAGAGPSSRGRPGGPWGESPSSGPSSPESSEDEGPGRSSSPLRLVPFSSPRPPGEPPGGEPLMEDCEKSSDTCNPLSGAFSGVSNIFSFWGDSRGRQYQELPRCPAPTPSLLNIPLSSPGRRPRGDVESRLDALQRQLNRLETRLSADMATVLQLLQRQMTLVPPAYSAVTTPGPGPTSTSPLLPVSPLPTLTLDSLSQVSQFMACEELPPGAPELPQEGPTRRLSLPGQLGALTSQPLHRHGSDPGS

| SMILES | hERG current change (%, negative = inhibition) at 10uM [%] |
| --- | --- |
| COc1ccc(/C=C2\Sc3ccc(C(=O)N4CCOCC4)cc3N(C)C2=O)cc1 | -15.3 |
| CCc1ccc(-c2nc(CS(=O)CC(=O)NCc3ccco3)c(C)o2)cc1 (centres unmarked) | 1.94 |
| CCOc1ccc(Nc2cc(C)nc3ccc(C)cc23)cc1 | -69.6 |
| CCOC(=O)c1nn(-c2ccc([N+](=O)[O-])cc2)cc1O | 2.65 |
| CCOc1ccc(CN2CCCC(C(=O)c3ccccc3OC)C2)cc1 (centres unmarked) | -82 |
| C=CCn1c(SCC(=O)Nc2c(C)n(C)n(-c3ccccc3)c2=O)nc2ccccc2c1=O | -32.9 |
| C=CCc1cc(C)ccc1OCCOCCN1CCN(C)CC1.O=C(O)C(=O)O | -10.7 |
| CC1=C(c2ccc(F)cc2)[N+](=O)C(C)(C)N1[O-] | 17.7 |
| CCOC(=O)C1CCCN(C(=O)c2cc3ccc(OC)cc3[nH]2)C1 (centres unmarked) | 6.4 |
| CC1Sc2ccc(S(=O)(=O)NCCc3ccccc3)cc2NC1=O (centres unmarked) | 12.5 |
| O=C1C=C(O)CC(c2ccco2)C1 (centres unmarked) | 9.75 |
| CCC(Oc1ccccc1)C(=O)Nc1ccc(C)c(S(=O)(=O)N2CCOCC2)c1 (centres unmarked) | -18 |
| COc1ccc(N2CCN(C(=O)c3cc(=O)c4cc(Cl)ccc4o3)CC2)cc1 | -76.3 |
| O=C(Nc1ccc(F)c(F)c1)c1ccc(-n2cncn2)c([N+](=O)[O-])c1 | -35.7 |
| COc1ccc(Cl)c2sc(N(Cc3cccnc3)C(C)=O)nc12 | 13.2 |
| Cl.O=C(CN1CCOCC1)c1ccc(Br)cc1 | 18 |
| CCCC(c1nnnn1Cc1ccco1)N1CCN(C2CCCC2)CC1 (centres unmarked) | -31 |
| CCCNC(=O)OC[C@H]1O[C@H](CCO/N=C/C[C@@H]2C=C[C@H](OC(C)=O)[C@@H](COC(C)=O)O2)C=C[C@@H]1Oc1ccc(OC)cc1 | -59.7 |
| O=C(NCC1CCCN1S(=O)(=O)c1cccs1)c1ccccc1 (centres unmarked) | 16.5 |

| SMILES | hERG current change (%, negative = inhibition) at 10uM [%] |
| --- | --- |
| CC(=O)c1ccc(OCC(O)CN2CCN(Cc3ccccc3)CC2)cc1.Cl (centres unmarked) | -48.2 |
| CC(=O)Oc1ccc(/C(C)=N\N2CCN(Cc3ccc(Cl)cc3)CC2)cc1 | -36.8 |
| COc1ccc(CCN(C)C2CCCN(S(=O)(=O)c3ccc(C)cc3)C2)cc1OC (centres unmarked) | -78 |
| Cl.Nn1cnnc1N/N=C/c1ccc(Cl)c([N+](=O)[O-])c1 | -26.6 |
| CN1CCc2nc(SCC(=O)Nc3cccc(F)c3)c(C#N)c(-c3cccs3)c2C1 | -62.3 |
| O=C(CSc1nc2scc(-c3ccccc3)c2c(=O)[nH]1)NCCc1ccccc1 | -1.09 |
| CNCCOc1ccccc1-c1ccccc1.O=C(O)C(=O)O | -5.68 |
| Cn1c(CSCc2ccc(F)cc2)nnc1SCC(=O)Nc1cccc(C(=O)O)c1 | 9.71 |
| COc1ccc2[nH]cc(CCN3C(=O)CCC3=O)c2c1 | 10.7 |
| CCc1cc2ccc(C)cc2nc1SCC(=O)N1CCN(C(=O)c2ccco2)CC1 | -56 |
| CCN(CC(=O)NCc1cccs1)C(=O)/C=C/c1ccc(C)cc1 | -29.4 |
| Cc1ccc2oc(C(=O)N(Cc3ccncc3)CC3CCCO3)c(C)c2c1 (centres unmarked) | -34.9 |
| CN1CCC(NC(=O)c2cccc(Oc3ccccc3)c2)CC1 | -8.93 |
| COc1ccc(N2CCN(CCC3Oc4cc([N+](=O)[O-])ccc4NC3=O)CC2)cc1 (centres unmarked) | -19.1 |
| CCn1c2ccc(F)cc2c2nnc(NN)nc21 | -9.93 |
| O=C(N/N=C/c1cc([N+](=O)[O-])ccc1O)C(O)(c1ccccc1)c1ccccc1 | 4.13 |
| CCn1cnc2cc(NCc3ccc(C)cc3)ccc21 | -40.4 |
| CC1CCCCN1CCCNC(=O)c1ccc2nc(N3CCCCC3)sc2c1 (centres unmarked) | -22.8 |
| C#CCOCCOCCOCCNc1nc(N2CCN(C(=O)[C@H]([C@@H](C)CC)n3cc([C@@H](N)CO)nn3)CC2)nc(N2CCN(C(=O)[C@H](CCCCN)n3cc([C@@H](N)CC(C)C)nn3)CC2)n1.Cl | -0.687 |

| SMILES | hERG current change (%, negative = inhibition) at 10uM [%] |
| --- | --- |
| COc1cnn(-c2ccc(C)cc2)c(=O)c1SCc1ccccc1 | -20.9 |
| O=C(COC(=O)c1ncc(Cl)c(Cl)c1Cl)NCc1ccccc1 | 2.42 |
| CCNc1nc(NCC)nc(N/N=C/c2ccc(OC)cc2)n1 | 6.24 |
| COc1ccc(-n2cc(-c3ccccc3)c3c(NN4CCOCC4)ncnc32)cc1 | -40.6 |
| CN1CC(C(=O)c2ccc(Cl)cc2)C(c2ccccc2)C1 (centres unmarked) | -31.8 |
| CC1(C)Cc2c(cnn2-c2ccccc2)C(NC(=O)CCN2CCCC2=O)C1 (centres unmarked) | 6.21 |
| N#Cc1nc(COc2ccccc2)oc1NCCCn1ccnc1 | -50 |
| COc1ccc(-c2nc3c(Br)c(N)c(Br)cc3o2)cc1 | 7.14 |
| Cl.NCC(c1ccccc1)(c1ccccc1)c1ccccc1 | -15.5 |
| CCOc1ccc(N2CC(C(=O)N3CCc4ccccc43)CC2=O)cc1 (centres unmarked) | -47.6 |
| COc1ccc(/C(C)=N/NC(=O)C(NC(=O)c2ccccc2)c2n[nH]c(=O)c3ccccc23)c(OC)c1 (centres unmarked) | 4.11 |
| CC1CCc2c(sc(NC(=O)C(=O)NCc3ccco3)c2C#N)C1 (centres unmarked) | -66.3 |
| CCOC(=O)c1cc(CC)sc1NC(=O)Cc1ccccc1 | 25.9 |
| Cc1nc2c(C#N)cnn2c2c1CCN(Cc1ccccc1)N2C | -58 |
| Cc1ccccc1Nc1nc(NCc2ccco2)c2ccccc2n1.Cl | -63.6 |
| CCc1ccc2c(CN3CCOCC3)cc(=O)oc2c1 | -31.7 |
| c1ccc(COc2ccc(OCCn3cncn3)cc2)cc1 | 4.65 |
| O=C(Nc1ccc([N+](=O)[O-])cc1)c1cc(-c2ccccn2)nc2c(Cl)cccc12 | 33 |
